FXIa single inh – human FXIa protease inhibitors, primary screen, biochemical, single compound per well; Coagulation factor XI (Homo sapiens), P03951; purified human FXIa, fluorogenic AMC substrate cleavage; inhibition, % at 10 µM; hit rate 0.3% among 33,000; AID 687, 2007;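 active means inhibition above 40% in the primary screen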;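 further: 0% = enzyme without compound and 100% = blank wells lacking enzyme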
FXIIa inh – human FXIIa protease inhibitors, primary screen, biochemical, single well | hit rate 0.2% among 33,000 | Coagulation factor XII (Homo sapiens), P00748 | purified human FXIIa, AMC substrate fluorescence, 2 h | inhibition, % at 10 µM; in the data active means inhibition above about 30%;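 further: 0% = enzyme with vehicle only and 100% = no enzyme blank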
Target sequence (P00748 20-372 limits assumed): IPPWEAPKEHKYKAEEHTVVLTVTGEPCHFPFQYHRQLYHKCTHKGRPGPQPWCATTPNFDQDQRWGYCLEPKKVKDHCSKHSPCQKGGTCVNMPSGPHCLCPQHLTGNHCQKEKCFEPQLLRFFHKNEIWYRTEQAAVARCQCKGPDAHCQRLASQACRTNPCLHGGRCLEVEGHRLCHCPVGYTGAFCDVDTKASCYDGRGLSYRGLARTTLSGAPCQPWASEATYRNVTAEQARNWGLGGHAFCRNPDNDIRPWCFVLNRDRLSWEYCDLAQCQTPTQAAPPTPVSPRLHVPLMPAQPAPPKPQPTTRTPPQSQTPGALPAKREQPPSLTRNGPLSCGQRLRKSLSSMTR
Target sequence (P00748 373-615 limits assumed): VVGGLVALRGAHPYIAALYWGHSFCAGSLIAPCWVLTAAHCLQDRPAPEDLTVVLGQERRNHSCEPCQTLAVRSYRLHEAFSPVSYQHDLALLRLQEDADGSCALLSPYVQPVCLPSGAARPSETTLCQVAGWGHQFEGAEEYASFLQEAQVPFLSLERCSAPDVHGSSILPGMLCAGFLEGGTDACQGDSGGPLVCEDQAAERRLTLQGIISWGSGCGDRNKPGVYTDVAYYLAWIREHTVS
The depositor's hits bear a star. The sample as a whole holds a higher share of hits than the screen did.

SMILES | FXIa single inh | FXIIa inh
COCCN=C1Sc2nc3c(C)cccc3cc2CN1Cc1ccco1 | 43* | 4
Cc1ccc2c(c1)N(C(=O)c1ccco1)C(C)(C)c1ssc(=S)c1-2 | -3 | 4
Cn1c(SCC(=O)NC2CCCCC2)nnc1-c1cccc(N)c1 | 40* | -13
CC(C)CN(CC(C)C)S(=O)(=O)N1CCC(C(=O)NCCc2ccc(Cl)cc2)CC1 | 3 | 8
O=C(Oc1ccc(Cl)c2cccnc12)c1ccco1 | 7 | 37*
CNC(=O)COC(=O)c1[nH]c(C)c(C(C)=O)c1C | 46* | 6
Oc1ccc(-c2nc3ccccn3c2NCc2ccco2)cc1 | -1 | -7
COc1ccc(CN2CC(C(=O)NCc3ccc4c(c3)OCO4)CC2=O)cc1 (stereo not given) | 32 | 2
CCCN(CCC)C(C(=O)Nc1cccc(OC)c1)c1ccccc1 (stereo not given) | 105* | -18
Cc1ccc(-c2c(C)n([O-])c3c([n+]2=O)CCCC3)o1 | 2 | 11
Cc1cccc(OCC(=O)N/N=C\c2cc3c(cc2[N+](=O)[O-])OCO3)c1C | -6 | 1
O=C(O)Cn1c(SCc2cccc3ccccc23)nc2ccccc21 | -1 | 4
CC(O)CNC(=O)c1ccc(-c2nn(C)c(=O)c3ccccc23)cc1 (stereo not given) | -2 | 5
CCOC(=O)c1c(C)sc2c1N(C(C)=O)c1cc(Cl)ccc1S2 | -2 | 3
Cc1ccc2cc3c(nc2c1)N(Cc1ccco1)CC3 | -5 | 2
COc1ccc(C(=O)n2nc(-c3ccccc3)nc2N)cc1OC | 1 | 62*
COc1ccc(OC)c(NC(=O)CSc2nnc(C3CCCCC3)n2-c2ccccc2)c1 | -3 | 3
COc1cc(C(N)=O)ccc1OCc1ccccc1 | 2 | 4
CCN(CC)c1cnn(C/C(=N\OC)c2ccc(Cl)cc2)c(=O)c1Br | 0 | 7
CC(=O)c1ccc(OC(=O)c2ccc(Br)o2)cc1 | 13 | 50*
Cc1onc(-c2c(Cl)cccc2Cl)c1C(=O)n1nnc2ccccc21 | 7 | 7
Cc1ccc(-c2csc3ncnc(N4CCN(C(=O)c5ccccc5)CC4)c23)cc1 | -8 | -10
Cc1ccc(N(C(=O)c2ccccn2)C2(C(=O)NC3CCCC3)CCCCC2)cc1 | 42* | 6
COc1ccc(C(=O)N(Cc2ccccc2)Cc2cc3cc4c(cc3[nH]c2=O)OCCO4)cc1 | -10 | 2
Cn1c(C(=O)OC(C(=O)NCc2ccco2)c2ccncc2)cc2sccc21 (stereo not given) | 0 | -6
SMILES | FXIa single inh | FXIIa inh
COC(=O)C(Cc1c[nH]c2ccccc12)NC(C)=O (stereo not given) | 103* | -17
CCOC(=O)c1c(C)[nH]c(C)c1C(=O)CSc1nnc(-c2ccncc2)n1Cc1ccccc1 | -7 | 1
O=C(CCC(=O)N1CCOCC1)Nc1nnc(C2CCCCC2)s1 | 0 | 12
Cc1ccc(-n2c(CNc3ccc(F)cc3)nnc2SCC(N)=O)cc1 | -2 | 5
CCOC(=O)C1=C(N)Oc2c(c(=O)[nH]c3ccccc23)C1c1ccccc1 (stereo not given) | -10 | 3
CN(CCOc1ccccc1)c1ccc(S(=O)(=O)N2CCCCC2)cn1 | 41* | 11
Cc1ccc(S(=O)(=O)CCC(=O)N2CCN(c3ccc(Cl)cc3)CC2)cc1 | -1 | 3
CN(c1ccc(C(=O)Nc2ccccc2C(=O)N2CCOCC2)cc1)S(C)(=O)=O | -5 | 4
O=C(O)CCCN=CC1=C(O)C(C(=O)c2ccccc2)CCC1=O (stereo not given) | 0 | 3
Cc1cccc(N2CCN(CC(=O)Nc3ccc(-n4cnnn4)cc3)CC2)c1C | 41* | 4
CCOC(=O)c1cc(C)n(Cc2ccc(OCC)c(OC)c2)c1C | 7 | 12
CC1CCN(C(=O)CCc2ccc(S(=O)(=O)NC(C)C)cc2)CC1 | -2 | -6
COc1ccc(NC(=O)C2CCN(S(=O)(=O)c3c(C)noc3C)CC2)cc1Cl | -1 | 16
CC(C)CNS(=O)(=O)c1ccc2c(c1)OCCO2 | 10 | 6

Screens as filed in PubChem BioAssay.
